Assay [1] in a line: ATG_E_Box_CIS: Attagene CIS-FACTORIAL HepG2 Assay for human Enhancer Box (E-box) (AID 2282936). Particulars: HepG2 E-box cis-reporter transcription, actives raise or lower the signal. The method, boiled down:
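In this cell-based setup, HepG2 cells bearing transfected promoter-driven reporter units were exposed to chemicals for 24 h; reporter transcripts were amplified, 6-FAM-labelled, cut with HpaI and sized by capillary electrophoresis.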

Assay [2] is described as follows: ATG_M_61_CIS: Attagene CIS-FACTORIAL HepG2 Assay for M61 Transcription Factor (Internal Marker) (AID 2282937). The following applies: HepG2 Attagene CIS-FACTORIAL M61 internal marker reporter; actives raise or lower the signal. The method, boiled down:
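Fluorescence from labelled cDNA fragments, separated by capillary electrophoresis, quantifies reporter induction. HepG2 cells bearing transiently transfected cis-promoter MRTUs were incubated with test chemical for 24 h; DMSO defined baseline for gain/loss fitting.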

Assay [3] in a line: ATG_EGR_CIS: Attagene CIS-FACTORIAL HepG2 Assay for human Early Growth Response 1 (EGR1) (AID 2282938). The following applies: HepG2 Attagene CIS-FACTORIAL EGR reporter mRNA; actives raise or lower the signal. The method, boiled down: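 Cell-based multiplex transcription assay: HepG2 carrying transfected cis-element reporter units, 24 h chemical treatment. Fluorescence from capillary electrophoresis of RT-PCR products gives mRNA levels; fitting is bidirectional relative to DMSO.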

The nature of assay [4]: ATG_M_19_CIS: Attagene CIS-FACTORIAL HepG2 Assay for M19 Transcription Factor (Internal Marker) (AID 2282939). The following applies: HepG2 Attagene CIS-FACTORIAL M19 internal marker reporter; actives raise or lower the signal. The method, boiled down: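 HepG2, MRTU transient transfection, 24 h dosing. Total RNA → RT-PCR → 6-FAM primer extension → HpaI digest → CE fluorescence. Bidirectional curve fit, DMSO negative control.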

Assay [5] is described as follows: ATG_Ets_CIS: Attagene CIS-FACTORIAL HepG2 Assay for human Erythroblast Transformation Specific (ETS) (AID 2282941). Particulars: HepG2 ETS cis-reporter transcription, actives raise or lower the signal. The method, boiled down: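 Multiplexed reporter transcript profiling: HepG2, 24 h treatment, total RNA to cDNA, PCR, 6-FAM labelling, HpaI cut, capillary electrophoresis. Gain- or loss-of-signal fitted against DMSO.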

The target in assay [6] is Hepatocyte nuclear factor 3-beta (Homo sapiens) (UniProt Q9Y261). Briefly: ATG_FoxA2_CIS: Attagene CIS-FACTORIAL HepG2 Assay for human Forkhead box A2 (FOXA2) (AID 2282942). The following applies: HepG2 cis-reporter transcription factor activity, 24 h; actives raise or lower the signal. The method, boiled down:
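In transiently transfected human HepG2 cells, promoter-driven reporter mRNA levels after 24 h chemical exposure are determined via RT-PCR with capillary electrophoresis. DMSO serves as baseline for bidirectional fitting.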

Assay [7] can be described thus: ATG_FoxO_CIS: Attagene CIS-FACTORIAL HepG2 Assay for human Forkhead box O (FoxO) (AID 2282943). The following applies: HepG2 Attagene cis-reporter, FoxO element, mRNA; actives raise or lower the signal. In outline: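 Read-out: fluorescence of 6-FAM-labelled reporter cDNA fragments resolved by capillary electrophoresis. Transiently transfected HepG2 cells were dosed for 24 h; activity fitted in both directions relative to DMSO controls.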

Assay [8] can be described thus: ATG_GATA_CIS: Attagene CIS-FACTORIAL HepG2 Assay for human GATA Binding Protein (AID 2282944). The following applies: HepG2 GATA cis-element reporter, Attagene multiplex mRNA; actives raise or lower the signal. The method, boiled down: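 Cells: HepG2, transiently transfected with cis-regulated reporter transcription units. Exposure: 24 h. Detection: RT-PCR plus capillary electrophoresis of FAM-labeled fragments. Analysis: bidirectional, DMSO as baseline.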

Assay [9] can be described thus: ATG_GLI_CIS: Attagene CIS-FACTORIAL HepG2 Assay for human Zinc Finger Protein GLI1 (AID 2282945). Particulars: HepG2, Attagene cis-factorial reporter mRNA, GLI element; actives raise or lower the signal. The method, boiled down:
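Transiently transfected HepG2 cells report endogenous transcription factor activity via cis-element-driven reporter units. After 24 h compound exposure, reporter mRNA was measured by RT-PCR with capillary electrophoresis; bidirectional fitting against DMSO baseline.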

Assay [10] concerns the target Bile acid receptor (Homo sapiens) (UniProt Q96RI1). Kind of assay: ATG_IR1_CIS: Attagene CIS-FACTORIAL HepG2 Assay for human Nuclear Receptor Subfamily 1 Group H Member 4 (NR1H4), IR1 submotif (AID 2282946). The following applies: IR1 reporter transcription, actives raise or lower the signal. In outline:
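Fluorescence of capillary-separated, HpaI-digested RT-PCR reporter products gave IR1-element mRNA induction in HepG2 cells 24 h after dosing. Endogenous transcription factors drove the cis-regulated reporters; activity was fitted bidirectionally against DMSO.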

The nature of assay [11]: ATG_ISRE_CIS: Attagene CIS-FACTORIAL HepG2 Assay for human Interferon Regulatory Factor 1 (IRF1) binding to an Interferon-Stimulated Response Element (ISRE) (AID 2282948). The following applies: HepG2 ISRE cis-reporter (Attagene), mRNA transcription readout; actives raise or lower the signal. The method, boiled down: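 Signal reflects induction or loss of ISRE-linked reporter mRNA in transiently transfected HepG2 cells after a 24 h treatment, detected by fluorescent RT-PCR fragments on capillary electrophoresis and normalised to DMSO.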

Assay [12] in a line: ATG_M_32_CIS: Attagene CIS-FACTORIAL HepG2 Assay for M32 Transcription Factor (Internal Marker) (AID 2282949).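 Also: background control marker of the multiplexed CIS panel rather than a real target.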 The following applies: HepG2 Attagene cis-factorial M32 reporter, mRNA; actives raise or lower the signal. In outline: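 HepG2 transfectants (cis-regulated reporter transcription units) dosed 24 h. Reporter mRNA by RT-PCR plus CE, analysed as gain or loss relative to DMSO.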

The nature of assay [13]: ATG_M_06_CIS: Attagene CIS-FACTORIAL HepG2 Assay for M06 Transcription Factor (Internal Marker) (AID 2282950). Particulars: HepG2 Attagene CIS-FACTORIAL M06 internal marker reporter; actives raise or lower the signal. In outline:
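Measured 24 h post-dosing in transiently transfected HepG2 cells, this internal-marker endpoint reports reporter mRNA via RT-PCR with fluorescent primer extension and capillary electrophoresis. DMSO served as negative control and baseline for bidirectional fitting.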

Assay [14] addresses Hypoxia-inducible factor 1-alpha (Homo sapiens) (UniProt Q16665). Briefly: ATG_HIF1a_CIS: Attagene CIS-FACTORIAL HepG2 Assay for human Hypoxia Inducible Factor 1 (HIF1A) (AID 2282951). Particulars: HepG2 Attagene cis-factorial HIF1a reporter transcription; actives raise or lower the signal. The method, boiled down:
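In this multiplexed cell assay, HepG2 cells bearing transfected cis reporters are dosed for 24 h and reporter mRNA is read by RT-PCR plus capillary electrophoresis; signal increases and decreases are both scored against DMSO.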

The target of assay [15] is Hepatocyte nuclear factor 6 (Homo sapiens) (UniProt Q9UBC0). Briefly: ATG_HNF6_CIS: Attagene CIS-FACTORIAL HepG2 Assay for human Hepatocyte Nuclear Factor 6 (HNF6) (AID 2282952). The following applies: HepG2 Attagene cis-factorial HNF6 reporter transcription; actives raise or lower the signal. In outline: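 Endogenous factor activity read in transiently transfected HepG2 via promoter-regulated reporter transcripts. RNA harvested 24 h post-dosing, reverse-transcribed, PCR-amplified, FAM-labelled, HpaI-digested and resolved by capillary electrophoresis; fitted in both directions against DMSO.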
Hepatocyte nuclear factor 6 (Homo sapiens), sequence (Q9UBC0 whole entry, looked up): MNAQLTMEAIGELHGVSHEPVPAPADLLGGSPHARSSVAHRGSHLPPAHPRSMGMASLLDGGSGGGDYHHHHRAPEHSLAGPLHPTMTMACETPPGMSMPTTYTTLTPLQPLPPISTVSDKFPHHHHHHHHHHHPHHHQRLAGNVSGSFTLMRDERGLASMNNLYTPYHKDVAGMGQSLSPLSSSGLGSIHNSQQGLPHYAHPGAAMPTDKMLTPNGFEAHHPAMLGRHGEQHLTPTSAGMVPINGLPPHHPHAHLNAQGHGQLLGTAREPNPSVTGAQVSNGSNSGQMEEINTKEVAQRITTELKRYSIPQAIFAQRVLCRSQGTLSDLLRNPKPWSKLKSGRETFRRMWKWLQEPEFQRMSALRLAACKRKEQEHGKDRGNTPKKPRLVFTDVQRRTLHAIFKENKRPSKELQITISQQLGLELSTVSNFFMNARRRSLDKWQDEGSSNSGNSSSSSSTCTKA

The target of assay [16] is Heat shock factor protein 1 (Homo sapiens) (UniProt Q00613). Briefly: ATG_HSE_CIS: Attagene CIS-FACTORIAL HepG2 Assay for human Heat Shock Transcription Factor 1 (HSE) (AID 2282953). Particulars: HepG2 HSE cis-reporter, Attagene RNA transcription; actives raise or lower the signal. The method, boiled down: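 Reporter mRNA induction in HepG2 is measured 24 h after dosing, using transiently transfected multiplexed cis-regulated reporter units. Signal comes from capillary electrophoresis of labelled RT-PCR products, with DMSO as negative control.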
Heat shock factor protein 1 (Homo sapiens), sequence (Q00613 whole entry, looked up): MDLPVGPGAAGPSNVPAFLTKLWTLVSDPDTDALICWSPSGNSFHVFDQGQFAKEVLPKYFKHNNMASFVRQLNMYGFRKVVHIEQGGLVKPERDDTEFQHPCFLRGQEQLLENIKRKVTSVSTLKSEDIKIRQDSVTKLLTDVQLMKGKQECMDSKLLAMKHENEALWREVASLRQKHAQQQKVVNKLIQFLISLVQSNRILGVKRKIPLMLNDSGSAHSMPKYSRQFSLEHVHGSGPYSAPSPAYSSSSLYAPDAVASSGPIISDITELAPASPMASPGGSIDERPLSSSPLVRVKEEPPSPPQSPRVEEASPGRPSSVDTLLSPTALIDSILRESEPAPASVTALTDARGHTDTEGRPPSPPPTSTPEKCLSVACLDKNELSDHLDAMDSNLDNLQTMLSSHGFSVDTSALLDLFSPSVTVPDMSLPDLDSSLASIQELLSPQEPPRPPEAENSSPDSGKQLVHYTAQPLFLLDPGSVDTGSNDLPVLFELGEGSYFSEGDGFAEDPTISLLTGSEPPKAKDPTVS

Assay [17] in a line: ATG_MRE_CIS: Attagene CIS-FACTORIAL HepG2 Assay for human Metal Responsive Element (MRE) (AID 2282954). The following applies: HepG2 MRE cis-reporter transcription, Attagene multiplex; actives raise or lower the signal. The method, boiled down:
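Measured here is mRNA induction from an MRE cis-element reporter in HepG2 after 24 h, quantified by fluorescence of labelled RT-PCR products on capillary electrophoresis; gain- and loss-of-signal fits use DMSO as baseline.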

Assay [18] can be described thus: ATG_PBREM_CIS: Attagene CIS-FACTORIAL HepG2 Assay for human Phenobarbital-responsive Enhancer Module (PBREM) (AID 2282955). The following applies: HepG2 PBREM cis-reporter, Attagene multiplexed transcription; actives raise or lower the signal. In outline:
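After a 24 h incubation with test chemical, transfected HepG2 cells yield total RNA; reporter-specific RT-PCR products are fluorescently labelled, HpaI-digested and resolved by capillary electrophoresis against ROX size standards.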

A short description of assay [19]: ATG_ERE_CIS: Attagene CIS-FACTORIAL HepG2 Assay for Estrogen Response Element (ERE) (AID 2282940). Particulars: HepG2 ERE cis-reporter, Attagene RNA transcript; actives raise or lower the signal. In outline:
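After a 24 h chemical treatment, RNA from reporter-transfected HepG2 cells is reverse-transcribed, PCR-amplified and fluorescently labelled. Fragments separated by capillary electrophoresis give reporter signal; DMSO serves as negative control.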

Assay [20] in a line: ATG_GRE_CIS: Attagene CIS-FACTORIAL HepG2 Assay for human Glucocorticoid Response Elements (GRE) (AID 2282947). The following applies: HepG2 GRE cis-reporter, Attagene multiplex mRNA; actives raise or lower the signal. In outline:
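Fluorescence intensity of reporter-specific cDNA fragments, separated by capillary electrophoresis, provides the signal. Constructs carry cis-regulating promoters in transiently transfected HepG2 liver cells; 24 h incubation; fitting is bidirectional against DMSO.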

Drawing on PubChem BioAssay (EPA / NIEHS), this text covers outcome and AC50 for eight compounds.

The source made the active and inactive calls. The calls were made as follows: active = hit-call score of the fitted dose curve at least 0.9, where 1 is the maximum; inactive = score below 0.9.

Hepatocyte nuclear factor 3-beta (Homo sapiens), sequence (Q9Y261 whole entry, looked up): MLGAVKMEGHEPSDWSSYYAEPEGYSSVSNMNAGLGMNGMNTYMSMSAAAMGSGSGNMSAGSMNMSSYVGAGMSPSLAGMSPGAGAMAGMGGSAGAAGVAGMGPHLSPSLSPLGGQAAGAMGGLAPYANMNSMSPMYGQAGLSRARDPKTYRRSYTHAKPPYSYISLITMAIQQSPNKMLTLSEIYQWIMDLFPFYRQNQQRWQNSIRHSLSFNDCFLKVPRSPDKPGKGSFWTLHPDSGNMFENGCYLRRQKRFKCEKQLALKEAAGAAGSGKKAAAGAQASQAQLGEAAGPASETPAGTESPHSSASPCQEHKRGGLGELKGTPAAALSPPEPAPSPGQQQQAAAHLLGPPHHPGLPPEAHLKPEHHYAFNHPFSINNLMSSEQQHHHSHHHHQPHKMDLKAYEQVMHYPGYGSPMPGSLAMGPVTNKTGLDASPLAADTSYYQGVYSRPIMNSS
Hypoxia-inducible factor 1-alpha (Homo sapiens), sequence (Q16665 whole entry, looked up): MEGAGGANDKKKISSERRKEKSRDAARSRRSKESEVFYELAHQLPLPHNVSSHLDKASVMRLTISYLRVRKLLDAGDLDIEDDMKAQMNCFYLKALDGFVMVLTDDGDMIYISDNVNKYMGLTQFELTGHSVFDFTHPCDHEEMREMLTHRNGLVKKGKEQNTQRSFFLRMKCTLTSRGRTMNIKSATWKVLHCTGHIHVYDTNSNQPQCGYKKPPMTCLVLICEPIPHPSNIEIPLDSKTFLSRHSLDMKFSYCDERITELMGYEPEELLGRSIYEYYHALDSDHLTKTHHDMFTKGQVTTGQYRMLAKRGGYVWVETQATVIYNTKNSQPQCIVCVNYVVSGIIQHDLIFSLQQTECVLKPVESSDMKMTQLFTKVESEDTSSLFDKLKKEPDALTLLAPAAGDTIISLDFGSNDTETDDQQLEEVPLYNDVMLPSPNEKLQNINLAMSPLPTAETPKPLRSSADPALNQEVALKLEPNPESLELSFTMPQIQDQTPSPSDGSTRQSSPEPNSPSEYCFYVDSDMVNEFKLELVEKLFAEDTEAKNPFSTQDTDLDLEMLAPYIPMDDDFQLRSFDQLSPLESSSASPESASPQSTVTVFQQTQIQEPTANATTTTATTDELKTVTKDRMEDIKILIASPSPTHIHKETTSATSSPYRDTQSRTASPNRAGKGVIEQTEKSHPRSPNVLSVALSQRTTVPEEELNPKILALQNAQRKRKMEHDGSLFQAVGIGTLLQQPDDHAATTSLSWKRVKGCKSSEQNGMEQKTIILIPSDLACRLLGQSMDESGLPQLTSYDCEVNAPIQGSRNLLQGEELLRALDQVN
Bile acid receptor (Homo sapiens), sequence (Q96RI1 whole entry, looked up): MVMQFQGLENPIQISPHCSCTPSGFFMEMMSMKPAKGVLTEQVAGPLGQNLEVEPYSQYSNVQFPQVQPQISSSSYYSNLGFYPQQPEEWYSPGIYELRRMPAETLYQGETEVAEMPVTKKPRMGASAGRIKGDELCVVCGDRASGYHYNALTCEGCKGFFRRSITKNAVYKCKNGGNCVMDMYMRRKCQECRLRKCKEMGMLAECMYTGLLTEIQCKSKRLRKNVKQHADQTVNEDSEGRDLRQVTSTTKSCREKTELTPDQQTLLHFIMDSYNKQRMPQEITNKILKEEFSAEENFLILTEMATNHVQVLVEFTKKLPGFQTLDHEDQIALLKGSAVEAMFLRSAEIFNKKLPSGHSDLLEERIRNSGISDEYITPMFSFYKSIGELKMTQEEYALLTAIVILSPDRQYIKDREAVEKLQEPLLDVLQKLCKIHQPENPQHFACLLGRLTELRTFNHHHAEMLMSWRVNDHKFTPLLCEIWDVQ

Turning to `CC(=O)Nc1ccc(C)cc1C`, the result in assay [1], in [2], in assay [3], in assay [4], in assay [5] and in assay [6] was inactive. The outcome in assay [7], in assay [8], in [9], in assay [10], in [11] and in assay [12] was inactive. For the same compound, the result in assay [13], in [14], in [15], in assay [16], in assay [17] and in assay [18] was inactive.
As to `CC(C)C(C)(C)C(C)(C)C(C)(C)S`, the outcome in assay [1], in assay [2], in assay [3], in assay [4], in [19] and in [5] was inactive. The compound was classed as inactive in assay [6], in assay [7], in assay [9], in assay [11], in assay [12] and in assay [13]. The outcome in [14], in assay [15], in [16] and in [17] was inactive.
Turning to `CO[Si](C)(OC)c1ccccc1`, the outcome in [1], in assay [2], in assay [3], in assay [4], in [19] and in assay [6] was inactive. The call in assay [7], in assay [8], in assay [9], in assay [20], in [11] and in assay [12] was inactive. The result in assay [13], in assay [14], in [15], in assay [16], in assay [17] and in [18] was inactive.
`CC(C)=CCC[C@H](C)CC=O`: the result in assay [1], in assay [2], in assay [3], in [4], in assay [5] and in assay [6] was inactive. In addition, the call in [7], in assay [8], in assay [9], in assay [10], in assay [20] and in [11] was inactive. For the same compound, the compound was called inactive in assay [12], in assay [13], in assay [15] and in assay [17].
In the case of `CCC(=O)/C=C/C1C(C)=CCCC1(C)C` (stereo not drawn), the result in assay [1], in assay [2], in assay [3], in assay [4], in [5] and in assay [6] was inactive. The compound was classed as inactive in [7], in [8], in [9], in assay [10], in assay [20] and in assay [11]. Also, the result in [12], in [13], in [14], in assay [15], in assay [16] and in assay [17] was inactive.
Turning to `CCCC(C)C=O` (stereo not drawn), the outcome in [1], in assay [2], in assay [3], in assay [4], in assay [19] and in assay [5] was inactive. The compound was classed as inactive in assay [6], in [7], in assay [9], in assay [10], in assay [20] and in assay [11]. The result in [12], in [13], in assay [15], in assay [16], in [17] and in assay [18] was inactive.
With `CSc1nnc(C(C)(C)C)c(=O)[nH]1`, the outcome in assay [1], in assay [2], in assay [3], in assay [4], in assay [19] and in [6] was inactive. Besides, the call in assay [7], in assay [10], in [20], in assay [11], in [12] and in assay [13] was inactive. Moreover, the outcome in assay [14], in [15], in [16] and in [17] was inactive.
Turning to `O=C(O)COCCN1CCN(C(c2ccccc2)c2ccc(Cl)cc2)CC1` (stereo not drawn), the result in assay [1], in assay [2], in assay [3], in assay [4], in assay [5] and in [7] was inactive. The compound was classed as inactive in assay [11], in assay [12], in assay [13], in [16], in [17] and in [18]. In [19], the half-maximal activity concentration (AC50) was 18.8 µM (active).

For orientation: AC50 means the concentration giving half of the maximal activity seen.
